# Measurements taken from PubChem BioAssay.
# Activity calls are given as the source filed them. Unless noted, how the calls were made is not given here.
# Experiments:
# [1] = anti-His antibody binders, primary screen, artefact control for SMM control protein annotation, biochemical, small-molecule microarray, 635 nm fluorescence (AID 1128); conditions: anti-His Alexa647 antibody binding, higher = more signal;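 further: score merges feature fluorescence with signal-to-noise for each printed compound spot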
# [2] = system: Human papillomavirus type 1a E7 protein (residues 1-88); assay: HPV1a E7 small-molecule binders, primary screen, biochemical, small-molecule microarray, residues 1-88, 635 nm (AID 1129); conditions: small-molecule microarray binding, fluorescence 635 nm; higher = more signal
# [3] = target: Focal adhesion kinase 1 (Homo sapiens) (UniProt Q05397); assay: small-molecule microarray binders of FAK, primary screen, biochemical, 635/667 nm fluorescence, BSA, DTT (AID 1130); conditions: PTK2 binding, 635 nm fluorescence, higher = more signal;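 further: composite of spot emission at 667 nm and signal to noise over triplicate slides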
# Sequence of Focal adhesion kinase 1 (Homo sapiens) (Q05397 whole entry, looked up): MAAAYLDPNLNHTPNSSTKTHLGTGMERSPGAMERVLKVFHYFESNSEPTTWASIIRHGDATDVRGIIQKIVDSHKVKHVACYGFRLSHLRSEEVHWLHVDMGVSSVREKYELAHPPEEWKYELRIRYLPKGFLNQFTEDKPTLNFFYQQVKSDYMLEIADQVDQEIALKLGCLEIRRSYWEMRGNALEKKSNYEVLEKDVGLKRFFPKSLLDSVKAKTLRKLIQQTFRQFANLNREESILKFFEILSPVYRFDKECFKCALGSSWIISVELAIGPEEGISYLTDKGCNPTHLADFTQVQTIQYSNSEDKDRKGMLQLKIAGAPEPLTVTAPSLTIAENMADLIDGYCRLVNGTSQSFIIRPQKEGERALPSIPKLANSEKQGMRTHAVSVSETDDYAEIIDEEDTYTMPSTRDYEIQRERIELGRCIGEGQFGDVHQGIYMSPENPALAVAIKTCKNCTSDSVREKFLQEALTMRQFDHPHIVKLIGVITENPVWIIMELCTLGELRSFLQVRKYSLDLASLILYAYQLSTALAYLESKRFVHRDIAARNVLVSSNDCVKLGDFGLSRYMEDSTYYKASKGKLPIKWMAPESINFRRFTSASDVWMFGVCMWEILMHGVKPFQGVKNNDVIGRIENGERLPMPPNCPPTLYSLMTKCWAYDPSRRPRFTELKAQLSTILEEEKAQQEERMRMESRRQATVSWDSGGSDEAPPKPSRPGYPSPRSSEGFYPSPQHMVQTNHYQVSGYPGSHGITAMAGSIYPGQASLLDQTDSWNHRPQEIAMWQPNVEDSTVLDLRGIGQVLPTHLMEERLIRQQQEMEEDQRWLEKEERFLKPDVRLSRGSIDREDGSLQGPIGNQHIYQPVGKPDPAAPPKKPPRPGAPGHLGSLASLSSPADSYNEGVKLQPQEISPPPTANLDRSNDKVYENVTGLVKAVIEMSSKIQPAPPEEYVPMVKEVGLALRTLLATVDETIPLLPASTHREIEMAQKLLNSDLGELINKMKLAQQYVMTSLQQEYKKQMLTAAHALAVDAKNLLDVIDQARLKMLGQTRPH
# [4] = system: Fibrinogen (Alexa647-labelled); assay: fibrinogen binders on compound microarrays, profiling panel, artefact control for SMM control-protein annotation, biochemical, small-molecule microarray, 635/667 nm fluorescence (AID 1131); conditions: fibrinogen-A647 binding fluorescence, higher = more signal;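 further: z-score merges 667 nm fluorescence with per-spot signal-to-noise over triplicate slides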
# [5] = target: Follistatin (Homo sapiens) (UniProt P19883); assay: follistatin binders on small-molecule microarrays, primary screen, biochemical, small-molecule microarray, 635/667 nm fluorescence (AID 1132); conditions: FST binding, 635 nm fluorescence, higher = more signal
# Sequence of Follistatin (Homo sapiens) (P19883 whole entry, looked up): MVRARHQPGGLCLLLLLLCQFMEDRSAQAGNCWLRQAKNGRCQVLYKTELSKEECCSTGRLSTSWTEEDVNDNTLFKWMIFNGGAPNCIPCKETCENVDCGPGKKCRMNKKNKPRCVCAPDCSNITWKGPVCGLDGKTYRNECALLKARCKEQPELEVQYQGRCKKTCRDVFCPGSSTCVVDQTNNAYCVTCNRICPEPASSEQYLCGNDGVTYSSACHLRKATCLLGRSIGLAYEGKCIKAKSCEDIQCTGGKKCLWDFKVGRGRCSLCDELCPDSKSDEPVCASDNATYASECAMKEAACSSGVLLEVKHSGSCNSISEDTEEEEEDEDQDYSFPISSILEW
# [6] = target: Fibroblast growth factor 2 (Homo sapiens) (UniProt P09038); assay: FGF2 binders on small-molecule microarrays, primary screen, biochemical, small-molecule microarray, 635/667 nm fluorescence (AID 1133); conditions: small-molecule microarray binding, FGF2, fluorescence 635/667; higher = more signal
# Sequence of Fibroblast growth factor 2 (Homo sapiens) (P09038 whole entry, looked up): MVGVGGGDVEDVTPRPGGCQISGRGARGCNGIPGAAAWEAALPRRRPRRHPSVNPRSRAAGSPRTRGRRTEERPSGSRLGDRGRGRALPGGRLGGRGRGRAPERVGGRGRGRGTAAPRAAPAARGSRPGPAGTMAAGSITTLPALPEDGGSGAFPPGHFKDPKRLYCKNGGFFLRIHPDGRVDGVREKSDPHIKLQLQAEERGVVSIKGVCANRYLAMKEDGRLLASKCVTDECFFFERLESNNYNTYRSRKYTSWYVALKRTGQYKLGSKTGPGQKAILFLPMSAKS
# [7] = mitochondrial membrane potential change in A549 cells, profiling panel, cell-based, JC-1 fluorescence, basal, 24 h, 100 nL (AID 1138); conditions: higher = more signal;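 further: A549 lung adenocarcinoma cells under basal conditions with no added stimulus; test concentration not given here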
# Lefty1 = Lefty1 binders on small-molecule microarrays, primary screen, biochemical, small-molecule microarray, 635/667 nm fluorescence (AID 1139); conditions: small-molecule microarray binding, fluorescence 635/667; higher = more signal
# [8] = system: wheat germ agglutinin (Triticum aestivum), Alexa647-labelled; assay: wheat germ agglutinin binders on compound microarrays, profiling panel, artefact control for SMM control-protein annotation, biochemical, small-molecule microarray, 635/667 nm fluorescence (AID 1140); conditions: WGA-A647 binding, 635 nm fluorescence, higher = more signal;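 further: score merges 667 nm feature emission with signal to noise over triplicate slides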
# [9] = target: Luciferin 4-monooxygenase (Photinus pyralis) (UniProt P08659); assay: firefly luciferase enzyme inhibitors, primary screen, biochemical, luminescence, purified enzyme, 2006 set (AID 1141); conditions: SteadyGlo luminescence, 30 min, higher = more signal, called active from +8 up or from −8 down;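 further: cell-free assay with purified firefly luciferase at 100 ng per well in PBS; test concentration not given here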
# Sequence of Luciferin 4-monooxygenase (Photinus pyralis) (P08659 whole entry, looked up): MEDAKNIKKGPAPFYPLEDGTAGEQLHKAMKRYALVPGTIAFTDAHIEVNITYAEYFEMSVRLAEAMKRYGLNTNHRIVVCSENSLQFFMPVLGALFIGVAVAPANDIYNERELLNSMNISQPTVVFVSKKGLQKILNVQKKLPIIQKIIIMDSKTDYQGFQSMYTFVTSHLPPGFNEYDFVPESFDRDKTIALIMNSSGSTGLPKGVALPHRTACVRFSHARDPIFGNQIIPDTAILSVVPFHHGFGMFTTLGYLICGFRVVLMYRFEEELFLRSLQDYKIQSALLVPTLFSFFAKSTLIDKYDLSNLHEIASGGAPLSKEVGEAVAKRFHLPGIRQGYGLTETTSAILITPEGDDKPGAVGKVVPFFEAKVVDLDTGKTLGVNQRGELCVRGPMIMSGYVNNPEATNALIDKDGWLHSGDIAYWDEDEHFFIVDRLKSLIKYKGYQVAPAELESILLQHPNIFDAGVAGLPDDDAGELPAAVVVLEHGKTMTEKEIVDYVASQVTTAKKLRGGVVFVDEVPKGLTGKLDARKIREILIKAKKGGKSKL
# [10] = system: Wnt5a (protein binding on small-molecule microarray); assay: Wnt5a binders on small-molecule microarray, primary screen, biophysical, 635/667 nm fluorescence (AID 1142); conditions: 635 nm fluorescence, higher = more signal;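 further: fluorescence read at 667 nm with signal to noise per printed feature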
# [11] = cell viability in Huh7 cells, primary screen, cytotoxicity control for HCV replication inhibitor project, CellTiter-Glo luminescence, basal, 48 h (AID 1143); conditions: Huh7 HCV replicon, higher = more signal, called active from +8 up or from −8 down;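 further: Huh7 hepatoma cells carrying a hepatitis C replication reporter with no stimulus; test concentration not given here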
# [12] = P. aeruginosa biofilm formation inhibitors, primary screen, PAO1 strain, BacTiter-Glo luminescence, LB-PBS (AID 1144); conditions: 12 h, higher = more signal
# [13] = CREB reporter modulators without forskolin, primary screen, cell-based, PC12, CRE-LacZ reporter, unstimulated (AID 1145); conditions: no forskolin, luminescence, 4.5 h, higher = more signal, called active from +8 up or from −8 down
# [14] = CREB reporter modulators under forskolin, primary screen, cell-based, PC12, CRE-LacZ reporter, forskolin-stimulated (AID 1146); conditions: luminescence, 4.5 h, higher = more signal, called active from +8 up or from −8 down;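 further: PC12 cells with 6xCRE LacZ reporter stimulated by forskolin 10 µM; beta-galactosidase reporter signal reflecting CREB driven transcription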
# [15] = target: Streptavidin (Streptomyces avidinii) (UniProt P22629); assay: streptavidin binders on small-molecule microarray, primary screen, artefact control for SMM compound annotation, biophysical, 635/667 nm fluorescence (AID 1147); conditions: streptavidin binding, higher = more signal;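 further: signal reflects streptavidin binding to arrayed compounds as a control protein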
# Sequence of Streptavidin (Streptomyces avidinii) (P22629 whole entry, looked up): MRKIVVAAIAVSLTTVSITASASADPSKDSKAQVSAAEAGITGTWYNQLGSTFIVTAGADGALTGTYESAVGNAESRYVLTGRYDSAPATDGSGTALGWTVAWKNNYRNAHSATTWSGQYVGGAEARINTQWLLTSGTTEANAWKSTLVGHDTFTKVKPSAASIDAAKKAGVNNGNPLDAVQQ
# [16] = small-molecule binders of probe aInhba, primary screen, biochemical, small-molecule microarray, 635/667 nm fluorescence (AID 1148); conditions: higher = more signal;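 further: score merges 667nm spot fluorescence with signal-to-noise for antibody binding to printed compounds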
# Torsin-1A (Homo sapiens) [17] = target: Torsin-1A (Homo sapiens) (UniProt O14656); assay: torsin A binders from cell lysate, primary screen, small-molecule microarray, wild-type, 635/667 nm (AID 1149); conditions: COS7 hTOR1A-WT lysate, 635 nm fluorescence, higher = more signal
# Sequence of Torsin-1A (Homo sapiens) (O14656 whole entry, looked up): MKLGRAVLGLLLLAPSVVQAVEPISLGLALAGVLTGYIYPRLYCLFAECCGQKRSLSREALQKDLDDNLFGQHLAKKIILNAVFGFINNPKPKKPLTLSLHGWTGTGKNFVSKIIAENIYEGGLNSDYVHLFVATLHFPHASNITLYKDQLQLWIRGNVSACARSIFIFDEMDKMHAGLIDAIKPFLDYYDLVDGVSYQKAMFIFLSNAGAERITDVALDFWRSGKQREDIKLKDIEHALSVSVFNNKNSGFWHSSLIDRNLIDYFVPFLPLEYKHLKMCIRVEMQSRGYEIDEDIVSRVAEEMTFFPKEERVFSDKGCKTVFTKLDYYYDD
# Torsin-1A (Homo sapiens) [18] = target: Torsin-1A (Homo sapiens) (UniProt O14656); assay: small-molecule binders of mutant TOR1A in lysate, primary screen, cell lysate, small-molecule microarray, COS7 lysate, 635/667 nm fluorescence (AID 1150); conditions: COS7 hTOR1A mutant lysate, 635 nm fluorescence, higher = more signal;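 further: score pools 667 nm emission and signal to noise measuring lysate protein binding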
# [19] = system: Sonic hedgehog protein (Shh); assay: small-molecule binders of Shh protein, primary screen, biochemical, small-molecule microarray, 635/667 nm fluorescence (AID 1151); conditions: small-molecule microarray binding, 635 nm fluorescence; higher = more signal;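 further: Shh protein binding to compounds spotted on small-molecule microarray slides; score combines spot fluorescence intensity with signal-to-noise across triplicate slides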
Structure (SMILES),composite z-score [1],composite z-score [2],composite z-score [3],composite z-score [4],composite z-score [5],composite z-score [6],z-score [7],composite z-score (Lefty1),composite z-score [8],z-score [9],composite z-score [10],z-score [11],z-score [12],z-score [13],z-score [14],composite z-score [15],composite z-score [16],composite z-score (Torsin-1A (Homo sapiens) [17]),composite z-score (Torsin-1A (Homo sapiens) [18]),composite z-score [19]
CCCC[C@@H]1C[C@H]1[C@@H](NC(=O)c1ccccc1)c1ccc(C(F)(F)F)cc1,0.581,-0.551,-0.0796,-2.43,-1,-1.19,-0.0527,-0.549,-0.331,0.286 (inactive),-0.547,0.085 (inactive),0.401 (inactive),-0.572 (inactive),0.24 (inactive),0.056,-0.143,-1.15,-0.349,-1.85
C=CC[C@@]1(C(=O)N2CCOCC2)N=C(c2ccc(OCCCO)cc2)O[C@@H]1c1ccccc1CN=[N+]=[N-],3.06,1.23,0.201,0.905,1.35,1.45,1.97,0.349,0.786,0.0079 (inactive),0.935,-2.2 (inactive),0.887 (inactive),0.204 (inactive),-0.818 (inactive),1.28,0.305,0.495,1.46,0.0134
CCCCO[C@H]1C[C@H]2C(I)=C[C@@H]1C(=O)[C@]21CO1,1.74,-0.522,0.047,-0.886,0.145,0.129,0.258,0.351,-0.164,0.274 (inactive),-0.0784,-0.232 (inactive),0.0666 (inactive),0.496 (inactive),0.672 (inactive),-0.258,-0.161,-0.336,-0.145,0.816
CC(C)(C)N1CC=CC23O[C@@H]4C=CCOC(=O)[C@@H]4[C@H]2C(=O)N(CCCCCCO)[C@@H]3C1=O (stereo not given in full),0.184,-0.184,0.527,-1.52,-1.42,-0.877,-0.12,-0.447,0.132,-0.234 (inactive),-0.373,0.0926 (inactive),2.06 (inactive),0.475 (inactive),0.437 (inactive),-0.772,-0.209,-0.191,0.769,-1.13
CCCC[C@@H]1C[C@H]1[C@@H](NC(=O)Cc1ccccc1)c1ccc(-c2ccccc2)cc1,0.272,1.12,0.913,0.655,-0.173,-0.405,0.629,-0.0127,0.0864,0.624 (inactive),-0.111,-1.31 (inactive),1.65 (inactive),0.39 (inactive),1.19 (inactive),0.698,-0.158,-0.369,0.21,-0.756
C=CCC(OC(C)=O)[C@@H]1[C@@H](N(Cc2ccc(-c3ccccc3)cc2)C(=O)Cc2ccc(F)cc2)c2cc(OCCCO)ccc2N1C(=O)Cc1ccc(OC)cc1 (stereo not given in full),-0.148,-0.212,0.328,0.397,0.508,-0.472,0.626,-0.0463,0.687,-0.51 (inactive),0.205,0.145 (inactive),0.729 (inactive),1.25 (inactive),1.1 (inactive),0.586,-0.128,0.106,-0.751,0.164
O=C(N1CCCCC1)[C@@]1(CCS(=O)(=O)c2ccccc2)COC(c2ccc(OCCCO)cc2)=N1,2.55,1.22,0.298,0.839,1.4,1.52,0.32,0.126,0.848,-0.0825 (inactive),1.17,-2.3 (inactive),0.514 (inactive),0.62 (inactive),-0.334 (inactive),1.31,0.421,1.19,0.496,0.447
CN(C)CCCNC(=O)[C@@]1(c2ccc([N+](=O)[O-])cc2)CC(=O)N(CC23CC4CC(CC(C4)C2)C3)[C@@H]1c1ccc(CO)cc1I,1.46,1.21,-0.0381,0.846,1.35,1.34,-2.32,1.5,0.674,-1.46 (inactive),0.607,-5.93 (inactive),-0.263 (inactive),0.468 (inactive),0.372 (inactive),0.164,0.206,0.835,0.996,1.96
COC(=O)[C@@]1(Cc2ccc(OC)cc2)[C@H]2c3cc(C(=O)N4CCCC4)n(Cc4c(-c5ccccc5)noc4C)c3C[C@H]2CN1C(=O)c1ccccc1,1.45,1.27,0.372,0.695,0.699,-0.298,-0.608,0.0669,0.539,2.05 (inactive),1.01,-3.29 (inactive),-0.452 (inactive),-0.185 (inactive),-0.531 (inactive),0.945,0.659,1.27,0.776,-0.314
